Test results published in PubChem BioAssay.
Activity calls are given as the source filed them.

These compounds were tested against NADPH oxidase 2 (Homo sapiens) (UniProt P04839) (assay: NOX2-dependent H2O2 signal modulators, primary screen, NOX inhibitor project, cell-based, HEK293-NOX2, PMA-stimulated, Amplex Red fluorescence (AID 1159; further: test concentration not given here)). Details: 45 min, higher = more signal, called active from +8 up or from −8 down.
Chain of NADPH oxidase 2 (Homo sapiens) (P04839 whole entry, looked up): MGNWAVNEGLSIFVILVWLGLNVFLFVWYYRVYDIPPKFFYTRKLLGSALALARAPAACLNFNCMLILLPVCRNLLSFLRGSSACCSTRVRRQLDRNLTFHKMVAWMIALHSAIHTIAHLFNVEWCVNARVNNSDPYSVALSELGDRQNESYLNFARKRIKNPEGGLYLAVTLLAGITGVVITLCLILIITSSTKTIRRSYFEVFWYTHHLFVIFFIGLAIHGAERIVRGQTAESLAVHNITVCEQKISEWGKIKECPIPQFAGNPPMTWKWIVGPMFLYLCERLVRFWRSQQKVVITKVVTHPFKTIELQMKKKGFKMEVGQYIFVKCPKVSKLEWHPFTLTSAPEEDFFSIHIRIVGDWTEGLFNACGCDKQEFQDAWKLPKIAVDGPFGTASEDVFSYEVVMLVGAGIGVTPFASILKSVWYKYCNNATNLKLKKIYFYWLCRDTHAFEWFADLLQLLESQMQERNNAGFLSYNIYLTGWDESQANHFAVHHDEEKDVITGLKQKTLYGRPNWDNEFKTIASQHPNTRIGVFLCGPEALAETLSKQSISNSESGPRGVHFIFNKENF

z-score, inactive:
CC(C)C(=C=CC[C@@H](O)c1ccc(OCCO)cc1)CCO -1.47, C=CCC(OC(C)=O)[C@@H]1[C@@H](N(Cc2cc3ccccc3o2)C(=O)c2ccc(-c3ccccc3)cc2)c2cc(OCCCO)ccc2N1C(=O)c1ccc2ccccc2n1 (stereo partly drawn) 1.88, CC(C)c1ccc(NN2C(C(O)C(C)C)C=CC3C(=O)N(c4ccccc4)C(=O)C32)cc1 (stereo not drawn) -0.862, CCCC[C@H]1OB(O)C[C@H]2C1=C(COC)C[C@H]1C(=O)C=CC(=O)[C@H]12 -0.235, COc1ccc([Si](C)(C)[C@H]2[C@H](CCn3cc([C@H](O)c4ccccc4)nn3)O[C@@]3(C(=O)N(c4ccccc4)c4ccccc43)[C@@H]2C)cc1 1.47, N#Cc1ccc(C(O)C2C=CC3C(=O)NC(=O)C3N2Nc2ccccn2)cc1 (stereo not drawn) -1.73, O=C1C2C=CC(C(O)c3cccs3)N(Nc3ccccc3)C2C(=O)N1c1ccccc1 (stereo not drawn) -2.63, CC(C)=CCN(C(=O)C#Cc1ccccc1)[C@H](CO)c1ccccc1 2.15, CCCC[C@@H]1C[C@H]1[C@@H](NC(=O)Cc1ccccc1)c1ccc(Cl)cc1 -0.795, O=C1C2C=CC(C(O)c3ccc([N+](=O)[O-])cc3)N(Nc3ccccc3)C2C(=O)N1c1ccccc1 (stereo not drawn) -2.02, O=C1C2C=CC(C(O)C(c3ccccc3)c3ccccc3)N(Nc3ccccc3)C2C(=O)N1c1ccccc1 (stereo not drawn) -1.72, CC(C)CNC(=O)[C@@]1(C)c2ccccc2C(=O)N(Cc2cc(F)cc(C(F)(F)F)c2)[C@H]1c1ccc(CO)cc1 -0.152, Cc1c(NC(=O)/C(C#N)=C/c2ccc(Cl)cc2)c(=O)n(-c2ccccc2)n1C -2.29, CN1C(=O)[C@]2(CCS(=O)(=O)c3ccccc3)N=C(c3ccc(OCCCO)cc3)O[C@@H]2c2ccccc21 0.276, COc1cccc(C[C@H]2C[C@@H](CO[Si](C(C)C)(C(C)C)C(C)C)N3C(=O)[C@@]4(C(C)=O)O[C@@]23[C@@H]2C(=O)N(C)C(=O)[C@@H]24)c1 -0.175, CC(=O)n1cc(C(O)C2C=CC3C(=O)N(c4ccccc4)C(=O)C3N2Nc2ccccc2F)c2ccccc21 (stereo not drawn) -1.82, CC=CC(O)C1C=CC2C(=O)N(C)C(=O)C2N1NC(=O)OC(C)(C)C (stereo not drawn) -0.798

Each compound was assayed against NADPH oxidase 4 (Homo sapiens) (UniProt Q9NPH5) (assay: NOX4-dependent H2O2 signal modulators, primary screen, NOX inhibitor project, cell-based, HEK293-NOX4, tetracycline-induced, Amplex Red fluorescence (AID 1160)). Details: 45 min, higher = more signal, called active from +8 up or from −8 down.
Chain of NADPH oxidase 4 (Homo sapiens) (Q9NPH5 whole entry, looked up): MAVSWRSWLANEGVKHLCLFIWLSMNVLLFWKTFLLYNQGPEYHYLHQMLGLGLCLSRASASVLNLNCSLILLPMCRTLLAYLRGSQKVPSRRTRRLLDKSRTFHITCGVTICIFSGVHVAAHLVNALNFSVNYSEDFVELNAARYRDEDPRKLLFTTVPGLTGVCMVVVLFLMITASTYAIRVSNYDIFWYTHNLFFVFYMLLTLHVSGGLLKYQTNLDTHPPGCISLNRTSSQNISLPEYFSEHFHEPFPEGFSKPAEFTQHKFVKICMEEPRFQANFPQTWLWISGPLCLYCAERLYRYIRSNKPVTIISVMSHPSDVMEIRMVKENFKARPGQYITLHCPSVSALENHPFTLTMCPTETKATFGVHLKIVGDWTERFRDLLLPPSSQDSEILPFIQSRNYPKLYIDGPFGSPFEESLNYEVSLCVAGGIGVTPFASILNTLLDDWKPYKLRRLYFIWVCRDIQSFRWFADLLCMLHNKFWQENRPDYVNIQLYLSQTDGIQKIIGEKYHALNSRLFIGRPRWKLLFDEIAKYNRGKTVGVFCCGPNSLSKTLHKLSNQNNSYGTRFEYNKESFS

z-score, inactive:
CCCCC(=C=CC[C@@H](O)c1cccc(OCCO)c1)CCO -0.283, C=CCOC(=O)[C@@H]1[C@H]2C(=O)O[C@H](c3ccccc3)[C@H](c3ccccc3)N2[C@H](c2ccc(OCCOC(=O)[C@H]3C[C@H]4C(=O)NCC(=O)N4[C@H]3c3ccc(O)cc3)cc2)[C@@]12C(=O)Nc1ccc(I)cc12 0.812, CN1C=C(C(=O)OCCS(C)(=O)=O)C(C(=O)OCCS(C)(=O)=O)=CC(CCCO)=CC1c1ccc(CN2CCCC2)cc1 (stereo not drawn) 0.0702, COCCOC(=O)N1C(=O)[C@@]2(c3cc(C#CC4(O)CCCCCC4)ccc31)[C@H](C(=O)N1CCc3cc(OC)c(OC)cc3C1)[C@H]1C(=O)O[C@H](c3ccccc3)[C@H](c3ccccc3)N1[C@@H]2c1ccc(O)cc1 0.296, O=C1O[C@@H](c2ccccc2)[C@@H](c2ccccc2)N2[C@@H](c3ccc(OCCO)cc3)[C@]3(C(=O)Nc4ccc(C#CCCO)cc43)[C@@H](C(=O)Nc3nc4ccccc4s3)[C@H]12 0.868, COCCCNC(=O)[C@@H]1c2ccccc2C(=O)N(C2CCCCC2)[C@H]1c1ccc(CO)cc1 -1.61, C=CC[C@]1(C(=O)NCc2ccccc2)COC(c2ccc(OCCCO)cc2)=N1 0.00403, CN(C)CCCNC(=O)[C@@]1(Cc2ccccc2I)c2ccccc2C(=O)N(Cc2ccccc2)[C@H]1c1ccc(CO)cc1 -3.08, COc1cccc(OC)c1C(=O)O[C@H]1[C@@H]2OC(=O)[C@H](Cc3cccc(Br)c3)C/C=C/C[C@@H](Cc3cccc(Br)c3)C(=O)O[C@H]2[C@@H](OC)O[C@@H]1CO -0.0533, [N-]=[N+]=NCc1ccccc1C[C@]1(C(=O)NCc2ccccc2)N=C(c2ccc(OCCCO)cc2)O[C@H]1c1ccccc1CN=[N+]=[N-] 0.145, COCCOC(=O)N1C(=O)[C@@]2(c3cc(C#Cc4ccc(OC)cc4)ccc31)[C@H](c1ccc(OCCO)cc1)N1[C@H](c3ccccc3)[C@H](c3ccccc3)OC(=O)[C@H]1[C@@H]2C(=O)N1CCCCCCC1 0.274, Cc1ccc(S[C@]2(C(=O)NC3CC3)CC(=O)N(Cc3cc(C(F)(F)F)cc(C(F)(F)F)c3)[C@@H]2c2ccc(CO)cc2I)cc1 -1.62, CC1(C)OC[C@@]23C=C(Br)[C@@H](C[C@H]12)[C@@]1(CO1)C3=O 0.63, CCOC(=O)C1=CC[C@@H](c2ccccc2)N(S(=O)(=O)c2ccc(C)cc2)[C@H]1C#N 0.122, COc1ccccc1CN1C(=O)c2ccccc2[C@](Cc2ccccc2I)(C(=O)NCCCN(C)C)[C@@H]1c1ccc(CO)cc1 -4.81, CCCC=C(CCC)[C@@H](NC(=O)c1ccco1)c1ccc(C(=O)OC)cc1 1.46, CC(C)(C)OC(=O)CC[C@]1(C(N)=O)N=C(c2ccc(OCCCO)cc2)O[C@H]1c1ccccc1CN=[N+]=[N-] -0.508, COc1ccc(NN2C(C(O)c3cc(C(F)(F)F)cc(C(F)(F)F)c3)C=CC3C(=O)N(C4CCCCC4)C(=O)C32)cc1 (stereo not drawn) -1.64, COc1ccc(CCNC(=O)[C@@]2(C)c3ccccc3C(=O)N(Cc3cc(C(F)(F)F)cc(C(F)(F)F)c3)[C@H]2c2ccc(CO)cc2)cc1 -1.7, CC(C)C(=C=CC[C@@H](O)c1ccc(OCCO)cc1)CCO -0.462, C=CCC(OC(C)=O)[C@@H]1[C@@H](N(Cc2cc3ccccc3o2)C(=O)c2ccc(-c3ccccc3)cc2)c2cc(OCCCO)ccc2N1C(=O)c1ccc2ccccc2n1 (stereo partly drawn) -0.895, CC(C)c1ccc(NN2C(C(O)C(C)C)C=CC3C(=O)N(c4ccccc4)C(=O)C32)cc1 (stereo not drawn) -4.22, CCCC[C@H]1OB(O)C[C@H]2C1=C(COC)C[C@H]1C(=O)C=CC(=O)[C@H]12 -0.663, COc1ccc([Si](C)(C)[C@H]2[C@H](CCn3cc([C@H](O)c4ccccc4)nn3)O[C@@]3(C(=O)N(c4ccccc4)c4ccccc43)[C@@H]2C)cc1 1.3, N#Cc1ccc(C(O)C2C=CC3C(=O)NC(=O)C3N2Nc2ccccn2)cc1 (stereo not drawn) -2.92, O=C1C2C=CC(C(O)c3cccs3)N(Nc3ccccc3)C2C(=O)N1c1ccccc1 (stereo not drawn) -3.57, CC(C)=CCN(C(=O)C#Cc1ccccc1)[C@H](CO)c1ccccc1 -1, CCCC[C@@H]1C[C@H]1[C@@H](NC(=O)Cc1ccccc1)c1ccc(Cl)cc1 -0.195, O=C1C2C=CC(C(O)c3ccc([N+](=O)[O-])cc3)N(Nc3ccccc3)C2C(=O)N1c1ccccc1 (stereo not drawn) -4.69, O=C1C2C=CC(C(O)C(c3ccccc3)c3ccccc3)N(Nc3ccccc3)C2C(=O)N1c1ccccc1 (stereo not drawn) -4.94, CC(C)CNC(=O)[C@@]1(C)c2ccccc2C(=O)N(Cc2cc(F)cc(C(F)(F)F)c2)[C@H]1c1ccc(CO)cc1 0.261, Cc1c(NC(=O)/C(C#N)=C/c2ccc(Cl)cc2)c(=O)n(-c2ccccc2)n1C -0.376, CN1C(=O)[C@]2(CCS(=O)(=O)c3ccccc3)N=C(c3ccc(OCCCO)cc3)O[C@@H]2c2ccccc21 -0.0954, COc1cccc(C[C@H]2C[C@@H](CO[Si](C(C)C)(C(C)C)C(C)C)N3C(=O)[C@@]4(C(C)=O)O[C@@]23[C@@H]2C(=O)N(C)C(=O)[C@@H]24)c1 0.746, CC(=O)n1cc(C(O)C2C=CC3C(=O)N(c4ccccc4)C(=O)C3N2Nc2ccccc2F)c2ccccc21 (stereo not drawn) -3.23, CC=CC(O)C1C=CC2C(=O)N(C)C(=O)C2N1NC(=O)OC(C)(C)C (stereo not drawn) -1.37
